This note sets out measurements from PubChem BioAssay (NCI).

Structures are written as SMILES. “And” between values parts separate entries of the source, which are not always exact repeats. Equal values may be shown once. About 83,000 compounds went through this panel and 20% of them were active in at least one assay; those are over-represented in the sample as a whole.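 Compound tested at a single concentration for 48 hours in 96-well plates; a percent growth value below 10 was scored as active.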 The source made the active and inactive calls.

For this experiment, the system named is HL-60(TB) leukemia. The experiment can be described thus: NCI-60 one-dose screen, 48 h (100 = growth as untreated, 0 = no growth, -100 = all killed). The settings on record: 10 µM unless noted.
Consider `O=C1Nc2cc(Cl)ccc2/C1=C/c1ccc(N2CCOCC2)s1`, for which the growth was 93.4% (inactive).
For `O=C(Nc1ccccc1)OCC(CN1CCCCC1)OC(=O)Nc1ccccc1` (centres undefined) the value was 69.3% (inactive) and 95% (inactive); for `O=C1C2C3C=CC(O3)C2C(=O)N1Nc1ccccc1` (centres undefined), 102% (inactive).
Then `CC1OC2CC(=O)OC2C2=C1C(=O)c1c(O)cccc1C2=O` (centres undefined), with -47.8% (active); and `S=C(S)N1CCCC1`, with 114% (inactive) and 110% (inactive).
Take `COc1ccc(-c2nc(SCC(C)C)nc(N/N=C\c3ccc(F)cc3)c2C#N)cc1`: the growth was 83.4% (inactive).
Then `COC(=O)CC1=C(c2ccc([N+](=O)[O-])cc2)CCC1=O`, with 100% (inactive); and `COc1cc(-c2nc3ccccc3[nH]2)ccc1OCc1nnc(-c2ccc(CC(C)C)cc2)o1`, with 98.5% (inactive).
For `CCCCn1c(=O)c(C2CNC(=O)c3ccccc3N2)cc2ccccc21` (centres undefined) the value was 96.7% (inactive); for `[2H]C1([2H])[C@H](C)O[C@H](C)C([2H])([2H])N1c1ccc(NC(=O)c2cccc(-c3ccc(OC(F)(F)F)cc3)c2C)cn1`, 56.3% (inactive).
For `C=C1C(=O)O[C@H]2[C@H]1CC/C(COC(=O)NCCc1ccc(OC)c(OC)c1)=C\CC[C@@]1(C)O[C@@H]21` the value was 30.7% (inactive); for `COc1cc2nc3c(=O)n(-c4ccc(C#N)cc4)cnn3c(=O)c2cc1OC`, 92.1% (inactive).
Regarding `C=C1C(=O)O[C@H]2[C@H]1CC/C(COC(=O)NCc1c[nH]c3ccc(OC)cc13)=C\CC[C@@]1(C)O[C@@H]21`, the growth was -35.8% (active).
Then `Oc1c(Cl)cc(Cl)cc1Sc1cc(Cl)cc(Cl)c1O`, with 28% (inactive) and -16.5% (active) and 52.9% (inactive); and `O=C(CCC(=O)N/N=C/c1ccccc1O)N/N=C/c1ccccc1O`, with 7.25% (active).
Then `O=C1/C(=C/c2ccc(O)cc2O)N=C2SCCCN12`, with 100% (inactive); and `COc1ccc2nc(NC(=O)CN3CCn4c(nnc4C(F)(F)F)C3)sc2c1`, with 103% (inactive); and `COC(=O)c1ccccc1Cl`, with 97.3% (inactive).
For `Nc1c(O)c(S(=O)(=O)O)c(O)c2c1C(=O)c1ccccc1C2=O` the value was -8.61% (active); for `S=C1CCSC(=S)N1CCCN1C(=S)CCSC1=S`, 36.5% (inactive).
As for `Nc1nc2ccc(-c3nc4ccc5[nH]ncc5c4c4c3CCCC4)cc2s1`, the growth was 94.7% (inactive).
Then `CSc1nc(N)c(CNC(C)c2ccccc2)c(=O)n1C` (centres undefined), with 81.1% (inactive); and `Cc1ncc(CO)c(C(=O)O)c1O`, with 84.2% (inactive); and `COc1cc(CNC(=O)/C=C/C=C/c2ccc3c(c2)OCO3)ccc1OCc1cn(-c2ccc(C)c(C)c2)nn1`, with 84.4% (inactive).
For `O=C(Cn1cc(CN2CCCCCC2)nn1)Nc1ccc2c(ccn2Cc2ccccc2)c1` the value was 92.2% (inactive); for `COc1cc(NS(C)(=O)=O)ccc1Nc1c2ccccc2nc2c(C)cccc12`, -29.5% (active) and -20.2% (active); for `CC(C(=O)O)n1cc(C#N)c(=O)[nH]c1=O` (centres undefined), 104% (inactive) and 90.4% (inactive).
For `O=c1scc(-c2ccc(C(F)(F)F)cc2)s1` the value was 92.7% (inactive); for `N#Cc1cccc(/C=C(/C(=O)c2ccccc2)c2ccccc2)c1`, 43.7% (inactive); for `COc1ccc(SC2c3cc(OC)c(OC)cc3Oc3nc(N)c(C#N)c(N)c32)cc1` (centres undefined), -51.5% (active).
With `COc1ccc(C(=O)NC(=O)Nc2cc3c(cc2F)/C(=C/c2[nH]c(C)c(CCC(=O)O)c2C)C(=O)N3)c(F)c1`, the growth was 20.9% (inactive).
Then `O=C(Cc1ccccc1[N+](=O)[O-])c1ccc2c(c1)OCO2`, with 99.7% (inactive); and `O=C1c2ccccc2C(=O)c2c1oc1c2c(=O)[nH]c2ccc(Cl)cc21`, with 94.5% (inactive).
For `CS(=O)(=O)c1nccc(-c2c(-c3cccc(OCCc4ccccc4)c3)nc3sccn23)n1`, the growth is 99.4% (inactive).
For `Cc1nc2ncccc2nc1Nc1ccc(S(=O)(=O)Nc2ccccn2)cc1` the value was 100% (inactive).
With `O=C(/C=C/c1ccccc1)Oc1ccc(/C=C/c2cc(OC(=O)/C=C/c3ccccc3)cc(OC(=O)/C=C/c3ccccc3)c2)cc1`, the growth was 93% (inactive).
For `ClCC(Cl)[C@@H]1CC2C=CC1C2` (some centres undefined) the value was 104% (inactive).
Consider `Oc1c(C(Nc2cccc3ccccc23)c2ccccc2)ccc2cccnc12` (centres undefined), for which the growth was -37.4% (active).
As to `COc1cc2nc(N3CCN(C(=O)C4COc5ccccc5O4)CC3)nc(N)c2cc1OC` (centres undefined), the growth was 104% (inactive) and 103% (inactive) and 99.9% (inactive).
